The text below walks through data of PubChem BioAssay (NCATS).

Records with an inconclusive call do not appear. Active and inactive are the calls of the source. Calls come from the whole dose curve; as a rule, active = well fitted curve in the direction sought with a large enough effect; inconclusive = small, poorly fitted or top-dose-only effect, or another doubt; inactive = no such curve, though single readings can be large; an effect the other way counts as inactive or inconclusive.

A short description of one experiment: Confirmation and Secondary Assay for Modulators of Hemoglobin Beta Chain Splicing at IVS2 654 locus (AID 910).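 Note: HeLa cells stably carrying EGFP split by mutant beta-globin IVS2-654 intron.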 As to conditions: HeLa EGFP-654 splicing reporter, GFP fluorescence, 48 h; series mostly up to 46.1 µM. The gist of the method: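 HeLa cells stably expressing EGFP interrupted by β-globin IVS2-654 intron, seeded overnight in Opti-MEM/2% FCS, then treated 2 days at 37 °C. Restored splicing read as total peak GFP intensity per well by laser scanning cytometry (488 nm excitation, 500–520 nm emission); 500 nM antisense PNA as control.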
In the case of `CN(C)CCN(Cc1cccs1)c1ccccn1`, the compound was classed as inactive.

On to `CCCN(CCC)CCc1cccc2c1CC(=O)N2`, for which the outcome was inactive.

On to `Cc1ccc(S(=O)(=O)NC(=O)NN2CCCCCC2)cc1`, for which the compound was classed as inactive.

Turning to `CCCC(C(=O)OCCN(CC)CC)(c1ccccc1)c1ccccc1`, the result was inactive.

For `Cc1ccc(/C(=C\CN2CCCC2)c2ccccn2)cc1`, the compound was classed as inactive.

Consider `CCCCNc1ccc(C(=O)OCCN(C)C)cc1`, for which the outcome was inactive.

Turning to `OC(CCN1CCCCC1)(c1ccccc1)C1CCCCC1` (stereo unspecified), the result was inactive.

As for `CC(C)NNC(=O)c1ccncc1`, the compound was called inactive.

On to `CCn1cc(C(=O)O)c(=O)c2cc3c(cc21)OCO3`, for which the compound was called inactive.

As for `COc1cc(Cc2cnc(N)nc2N)cc(OC)c1OC`, the compound was called inactive.

Consider `C=CCc1ccccc1OCC(O)CNC(C)C` (stereo unspecified), for which the call was inactive.

As for `CN1CCN(CC(=O)N2c3ccccc3C(=O)Nc3cccnc32)CC1`, the call was inactive.

In the case of `CN(C)C(=O)Oc1ccc[n+](C)c1`, the compound was classed as inactive.

Take `COCCc1ccc(OCC(O)CNC(C)C)cc1` (stereo unspecified): the outcome was inactive.

For `CCn1nc(C(=O)O)c(=O)c2cc3c(cc21)OCO3`, the outcome was inactive.

On to `CNCCCN1c2ccccc2CCc2ccccc21`, for which the compound was called inactive.

For `FC(F)(F)c1ccccc1-n1ccnc1`, the result was inactive.

For `CCCCCN(CCCCC)C(=O)C(CCC(=O)O)NC(=O)c1ccc(Cl)c(Cl)c1` (stereo unspecified), the outcome was inactive.

In the case of `CCCNC(C)C(=O)Nc1ccccc1C` (stereo unspecified), the compound was called inactive.

Consider `Nc1c2c(nc3ccccc13)CCCC2O` (stereo unspecified), for which the outcome was inactive.

In the case of `O=C(O)CCCCCCCC(=O)O`, the call was inactive.

Turning to `Nc1nc(N)c2nc(-c3ccccc3)c(N)nc2n1`, the compound was called inactive.

For the compound `Nc1ncn([C@@H]2O[C@H](CO)[C@@H](O)[C@H]2O)c(=O)n1`, the result was inactive.

With `CC(C)COCC(CN(Cc1ccccc1)c1ccccc1)N1CCCC1` (stereo unspecified), the result was inactive.

`CCN(CC)CCOCCOC(=O)C1(c2ccccc2)CCCC1`: the compound was classed as inactive.

Take `CN/C(=C\[N+](=O)[O-])NCCSCc1ccc(CN(C)C)o1`: the outcome was inactive.

Take `CC(C)[N+](C)(CCOC(=O)C1c2ccccc2Oc2ccccc21)C(C)C`: the outcome was inactive.

Regarding `COc1ccc(CN(CCN(C)C)c2ccccn2)cc1`, the result was inactive.

Turning to `CC(C)(C)NCC(O)c1cc(O)cc(O)c1` (stereo unspecified), the result was inactive.

As for `CCN(CC)CCNC(=O)c1ccc(NC(C)=O)cc1`, the compound was called inactive.

For the compound `Cc1ccc(Cl)c(Nc2ccccc2C(=O)O)c1Cl`, the call was inactive.

For `Fc1ccc(C(c2ccc(F)cc2)N2CCN(C/C=C/c3ccccc3)CC2)cc1`, the result was inactive.

Consider `CN(C)CCCN1c2ccccc2Sc2ccc(C(F)(F)F)cc21`, for which the compound was classed as inactive.

Another experiment can be described thus: qHTS Assay for Identification of Small Molecule Agonists for Thrombopoietin (TPO) Signaling Pathway (AID 917). Particulars: TPO signaling pathway reporter cells, agonist qHTS, stimulated with TPO at its EC50; series mostly up to 38.5 µM. The method, boiled down:
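Murine Ba/F3 cells expressing human TPO receptor and GPIIb-promoter luciferase, IL-3-starved overnight, given compound plus TPO at 26 pM (EC50). After 24 h at 37 C, 5% CO2, luminescence read.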
For orientation: In qHTS, concentration-response curves come from the screen itself.
As for `CN(C)CCN(Cc1cccs1)c1ccccn1`, the compound was classed as inactive.

As for `CCCN(CCC)CCc1cccc2c1CC(=O)N2`, the compound was called inactive.

As for `Cc1ccc(S(=O)(=O)NC(=O)NN2CCCCCC2)cc1`, the call was inactive.

`CCCC(C(=O)OCCN(CC)CC)(c1ccccc1)c1ccccc1`: the result was inactive.

As for `CCCCNc1ccc(C(=O)OCCN(C)C)cc1`, the compound was called inactive.

On to `CC(C)NNC(=O)c1ccncc1`, for which the call was inactive.

Turning to `CCn1cc(C(=O)O)c(=O)c2cc3c(cc21)OCO3`, the call was inactive.

Regarding `COc1cc(Cc2cnc(N)nc2N)cc(OC)c1OC`, the outcome was inactive.

In the case of `CN1CCN(CC(=O)N2c3ccccc3C(=O)Nc3cccnc32)CC1`, the compound was called inactive.

Turning to `CN(C)C(=O)Oc1ccc[n+](C)c1`, the compound was called inactive.

With `CCn1nc(C(=O)O)c(=O)c2cc3c(cc21)OCO3`, the result was inactive.

With `FC(F)(F)c1ccccc1-n1ccnc1`, the compound was classed as inactive.

Consider `O=C(O)CCCCCCCC(=O)O`, for which the result was inactive.

Take `Nc1nc(N)c2nc(-c3ccccc3)c(N)nc2n1`: the result was inactive.

In the case of `CCN(CC)CCOCCOC(=O)C1(c2ccccc2)CCCC1`, the outcome was inactive.

Consider `CN/C(=C\[N+](=O)[O-])NCCSCc1ccc(CN(C)C)o1`, for which the compound was called inactive.

On to `CC(C)[N+](C)(CCOC(=O)C1c2ccccc2Oc2ccccc21)C(C)C`, for which the result was inactive.

Consider `COc1ccc(CN(CCN(C)C)c2ccccn2)cc1`, for which the compound was called inactive.

In the case of `CCN(CC)CCNC(=O)c1ccc(NC(C)=O)cc1`, the compound was called inactive.

With `Cc1ccc(Cl)c(Nc2ccccc2C(=O)O)c1Cl`, the outcome was inactive.

A further experiment in a line: Confirmation and Secondary Assay for Modulators of Hemoglobin Beta Chain Splicing at IVS2 705 locus (AID 930).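 Note: HeLa cells stably expressing the EGFP-705 splicing reporter; GFP fluorescence per well restored by corrected splicing of the IVS2-705 intron in EGFP.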 As to conditions: HeLa EGFP-705 splicing reporter, GFP fluorescence, 48 h; series mostly up to 46.1 µM. The gist of the method:
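Secondary splice-site specificity test uses HeLa expressing CMV-driven EGFP interrupted by IVS2-705; cells were treated 2 days at 37C with 500 nM antisense PNA as positive control.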
As for `CN(C)CCN(Cc1cccs1)c1ccccn1`, the compound was called inactive.

In the case of `CCCN(CCC)CCc1cccc2c1CC(=O)N2`, the compound was classed as inactive.

As for `Cc1ccc(S(=O)(=O)NC(=O)NN2CCCCCC2)cc1`, the compound was called inactive.

Consider `CCCC(C(=O)OCCN(CC)CC)(c1ccccc1)c1ccccc1`, for which the result was inactive.

Consider `Cc1ccc(/C(=C\CN2CCCC2)c2ccccn2)cc1`, for which the call was inactive.

For the compound `CCCCNc1ccc(C(=O)OCCN(C)C)cc1`, the outcome was inactive.

As to `OC(CCN1CCCCC1)(c1ccccc1)C1CCCCC1` (stereo unspecified), the compound was classed as inactive.

Consider `CC(C)NNC(=O)c1ccncc1`, for which the result was inactive.

Consider `CCn1cc(C(=O)O)c(=O)c2cc3c(cc21)OCO3`, for which the compound was classed as inactive.

In the case of `COc1cc(Cc2cnc(N)nc2N)cc(OC)c1OC`, the compound was called inactive.

Take `C=CCc1ccccc1OCC(O)CNC(C)C` (stereo unspecified): the compound was classed as inactive.

Consider `CN1CCN(CC(=O)N2c3ccccc3C(=O)Nc3cccnc32)CC1`, for which the compound was called inactive.

In the case of `CN(C)C(=O)Oc1ccc[n+](C)c1`, the call was inactive.

For `COCCc1ccc(OCC(O)CNC(C)C)cc1` (stereo unspecified), the compound was classed as inactive.

Regarding `CCn1nc(C(=O)O)c(=O)c2cc3c(cc21)OCO3`, the compound was called inactive.

For the compound `CNCCCN1c2ccccc2CCc2ccccc21`, the compound was classed as inactive.

For `FC(F)(F)c1ccccc1-n1ccnc1`, the compound was called inactive.

Regarding `CCCCCN(CCCCC)C(=O)C(CCC(=O)O)NC(=O)c1ccc(Cl)c(Cl)c1` (stereo unspecified), the call was inactive.

Take `CCCNC(C)C(=O)Nc1ccccc1C` (stereo unspecified): the compound was classed as inactive.

Consider `Nc1c2c(nc3ccccc13)CCCC2O` (stereo unspecified), for which the outcome was inactive.

As to `O=C(O)CCCCCCCC(=O)O`, the call was inactive.

On to `Nc1nc(N)c2nc(-c3ccccc3)c(N)nc2n1`, for which the result was inactive.

As to `Nc1ncn([C@@H]2O[C@H](CO)[C@@H](O)[C@H]2O)c(=O)n1`, the outcome was inactive.

For `CC(C)COCC(CN(Cc1ccccc1)c1ccccc1)N1CCCC1` (stereo unspecified), the call was inactive.

For the compound `CCN(CC)CCOCCOC(=O)C1(c2ccccc2)CCCC1`, the compound was classed as inactive.

On to `CN/C(=C\[N+](=O)[O-])NCCSCc1ccc(CN(C)C)o1`, for which the compound was called inactive.

For `CC(C)[N+](C)(CCOC(=O)C1c2ccccc2Oc2ccccc21)C(C)C`, the compound was called inactive.

For the compound `COc1ccc(CN(CCN(C)C)c2ccccn2)cc1`, the compound was classed as inactive.

`CC(C)(C)NCC(O)c1cc(O)cc(O)c1` (stereo unspecified): the result was inactive.

For `CCN(CC)CCNC(=O)c1ccc(NC(C)=O)cc1`, the result was inactive.

`Cc1ccc(Cl)c(Nc2ccccc2C(=O)O)c1Cl`: the result was inactive.

As for `Fc1ccc(C(c2ccc(F)cc2)N2CCN(C/C=C/c3ccccc3)CC2)cc1`, the outcome was inactive.

In the case of `CN(C)CCCN1c2ccccc2Sc2ccc(C(F)(F)F)cc21`, the compound was classed as inactive.
